Compound activity deposited in PubChem by The Scripps Research Institute Molecular Screening Center.
Hits are enriched below; roughly 2.5% of the tested compounds scored in any of these assays.
ULK1 inh: human ULK1 kinase inhibition, primary screen. AlphaScreen Atg13 phosphorylation by ULK1, luminescence. inhibition, % at 5.96 µM. 1.9% of 30,000 active. AID 1259251; in the data active = inhibition above about 43%;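 note: 0% = median of compound wells and 100% = no enzyme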
ASK1 primary: human ASK1 kinase inhibition, primary screen; inhibition, % at 7.44 µM; 0.99% of 22,000 active; Q99683; AlphaScreen MKK6 phosphorylation by ASK1, luminescence; in the data active = inhibition above about 35%;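 note: 0% = median of compound wells and 100% = no enzyme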
Target sequence (Q99683 whole entry, looked up): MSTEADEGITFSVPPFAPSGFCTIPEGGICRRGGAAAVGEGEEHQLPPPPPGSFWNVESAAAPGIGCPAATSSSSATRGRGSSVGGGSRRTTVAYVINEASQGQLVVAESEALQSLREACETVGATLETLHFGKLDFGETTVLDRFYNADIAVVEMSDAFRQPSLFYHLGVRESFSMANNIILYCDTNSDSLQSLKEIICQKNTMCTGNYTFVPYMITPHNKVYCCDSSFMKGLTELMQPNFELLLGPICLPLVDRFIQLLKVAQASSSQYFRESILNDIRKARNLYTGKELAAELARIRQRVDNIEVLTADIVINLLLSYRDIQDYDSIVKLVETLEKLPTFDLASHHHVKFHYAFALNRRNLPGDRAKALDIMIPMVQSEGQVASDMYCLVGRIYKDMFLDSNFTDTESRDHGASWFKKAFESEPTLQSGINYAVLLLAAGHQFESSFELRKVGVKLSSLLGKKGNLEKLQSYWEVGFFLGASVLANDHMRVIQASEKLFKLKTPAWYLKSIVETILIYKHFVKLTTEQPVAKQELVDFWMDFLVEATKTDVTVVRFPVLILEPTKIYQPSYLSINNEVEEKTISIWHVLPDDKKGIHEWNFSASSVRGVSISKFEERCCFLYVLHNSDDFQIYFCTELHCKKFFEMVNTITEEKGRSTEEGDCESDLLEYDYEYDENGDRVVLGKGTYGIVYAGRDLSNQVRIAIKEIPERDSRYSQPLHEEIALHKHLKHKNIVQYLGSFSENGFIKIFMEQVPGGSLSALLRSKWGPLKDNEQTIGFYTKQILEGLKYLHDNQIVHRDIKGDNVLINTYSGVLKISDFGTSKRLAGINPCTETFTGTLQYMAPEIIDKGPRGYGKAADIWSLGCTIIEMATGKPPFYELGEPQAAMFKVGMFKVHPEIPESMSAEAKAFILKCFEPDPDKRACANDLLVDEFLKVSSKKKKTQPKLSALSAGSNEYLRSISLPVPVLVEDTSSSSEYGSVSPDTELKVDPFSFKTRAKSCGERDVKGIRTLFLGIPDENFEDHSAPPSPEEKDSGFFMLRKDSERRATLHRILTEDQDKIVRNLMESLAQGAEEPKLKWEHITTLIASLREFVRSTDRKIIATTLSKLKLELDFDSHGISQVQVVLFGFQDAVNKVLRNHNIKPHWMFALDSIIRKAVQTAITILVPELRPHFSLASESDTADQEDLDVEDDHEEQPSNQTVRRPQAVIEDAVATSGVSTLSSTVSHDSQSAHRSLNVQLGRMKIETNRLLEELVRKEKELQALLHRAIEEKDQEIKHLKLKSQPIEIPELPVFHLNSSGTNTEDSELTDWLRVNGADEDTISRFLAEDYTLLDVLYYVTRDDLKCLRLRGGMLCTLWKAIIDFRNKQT
Numbers without * were called inactive; · = no result shown.

SMILES	ULK1 inh	ASK1 primary
Oc1ccc(-c2cncc(-c3cncc(OCC4CCCNC4)c3)c2)cc1 (stereo not drawn)	13	-3
CNC(=O)c1ccccc1Nc1cc(Nc2ccc(N3CCSCC3)cc2OC)ncc1C#N	86*	33
Cn1cnnc1-c1ccc(Nc2nccc(-c3ccc(NS(C)(=O)=O)cc3)n2)cc1	-14	1
O=C(Nc1ccc(N2CCOCC2)cc1)c1cncc(Nc2ccncc2)c1	66*	-28
O=C(O)CCCC[C@H]1SC[C@H]2NC(=O)N[C@H]21	100*	·
Fc1cc(-c2nc(Nc3cccc(Cn4ccnc4)c3)ncc2F)cc(N2CCOCC2)c1	79*	20
Cc1cc(Nc2ccc(N3CCOCC3)cc2)nc(N2CCN(c3ccccn3)CC2)n1	4	46*
CN(C)CCNC(=O)c1ccc(-n2ncc3cc(Nc4ccccc4Cl)ccc32)nc1	-15	-26
CNC(=O)c1ccccc1Nc1cc(Nc2ccc(C(=O)N3CCOCC3)cn2)ncc1C(F)(F)F	86*	8
COc1ccc(-c2cc(Nc3ccc(N4CCOCC4)cc3)nc(N)n2)cc1	-10	7
COc1cccc(CNS(=O)(=O)c2ccc(-c3ncnc4[nH]cc(C)c34)cc2)c1	59*	0
COc1cc(NC(=O)c2ccnc(-c3ccc(N4CCN(C)CC4)cc3)c2)cc(OC)c1OC	5	11
COc1cc(Nc2ncc(C)c(NC3CC3)n2)cc(OC)c1OC	65*	20
CC(C)n1cnc2c(NCc3cccnc3)nc(Nc3ccncc3)nc21	-6	-4
O=C(NC1CCN(Cc2ccccc2)CC1)c1ccc2nc(Br)sc2c1	-5	10
COc1cc(Nc2nc(NCCO)c3[nH]cnc3n2)cc(OC)c1OC	63*	-24
Cn1nccc1Nc1nc(NCCCN2CCCC2=O)c2[nH]cnc2n1	-4	-6
C=CCN1C(=O)C(C)(C)COc2ccc(NC(=O)c3ccccc3OC)cc21	-6	·
CC(=O)Nc1ccc(Nc2nc(NCc3cccnc3)nc3c2ncn3-c2ccsc2)cc1	55*	11
CC(=O)Nc1ccc(Nc2cc(C)nc(Nc3ccc(C(F)(F)F)cc3)n2)cc1	-34	28
O=c1ccc(-c2ccc3cnc(Nc4ccc(-n5cnc(N6CCOCC6)n5)cc4)nc3c2)c[nH]1	34	-13
CC(C)n1cnc2c(Nc3ccc(N4CCOCC4)cc3)nc(Nc3ccccc3)nc21	56*	15
CNC(=O)c1ccccc1Nc1cc(NC(=O)C(OC)c2ccccc2)ncc1C(F)(F)F (stereo not drawn)	-10	-16
COc1ccc(-c2nccc(NCc3ccccc3)n2)cc1	-10	-20
COc1cc2nc(Nc3nccc4ccccc34)nc(NCCCN3CCCC3=O)c2cc1OC	-1	-6
SMILES	ULK1 inh	ASK1 primary
c1cc(N2CCOCC2)ccc1Nc1nc(NC2CC2)c2ncn(C3CCCCC3)c2n1	7	32
CC(=O)Nc1ccc(Nc2nc(Nc3cnccn3)nc3c2ncn3C(C)C)cc1	61*	8
c1ccc(Nc2nc(NC3CC3)c3ncn(C4CCCCC4)c3n2)nc1	-11	1
CC(=O)Nc1ccc(Nc2cc(C)nc(N3CCc4ccccc4C3)n2)cc1	-9	8
COc1ccc(CCNc2nc(Nc3ccc(C(F)(F)F)cc3)nc3c2ncn3-c2ccsc2)cc1	-1	10
N[C@H](C(=O)O)[C@H](O)c1ccc(O)c(O)c1	89*	·
C[C@H]1c2cccc(O)c2C(O)=C2C(=O)[C@]3(O)C(O)=C(C(N)=O)C(=O)[C@@H](N(C)C)[C@@H]3[C@@H](O)[C@@H]21	52*	·
NC(=O)c1ccc(-c2nc3ccc(C(=O)NC4CC4)cc3s2)cc1	3	9
c1ccc(Nc2ccnc(Nc3ccncc3)n2)cc1	17	3
Cn1cc(-c2cc(Nc3ccc(N4CCOCC4)cc3)ncc2F)cn1	25	1
COc1cc(Nc2ncnc3nc(-c4c(C)noc4C)[nH]c23)cc(OC)c1OC	13	5
COc1ccc(Nc2nc(Nc3ccc(OCCN4CCCCC4)cc3)c3ncn(C(C)C)c3n2)cc1	57*	33
COc1cc(N2CCOCC2)ccc1Nc1cc(NC(C)(C)c2ccccc2)c(C(F)(F)F)cn1	22	-13
CS(=O)(=O)Nc1cccc(-c2ccnc(Nc3cccc(S(N)(=O)=O)c3)n2)c1	26	-1
c1ccc(CNc2nc(N3CCN(Cc4ccc5c(c4)OCO5)CC3)nc3c2ncn3-c2ccccc2)cc1	-12	26
CNC(=O)c1ccccc1Nc1cc(Nc2ccc(N3CCS(=O)(=O)CC3)cc2OC)ncc1C#N	81*	5
CN(C)c1cccc(Nc2nccc(NC3CC3)n2)c1	0	-1
COc1cnc(Nc2ccc(N3CCOCC3)cc2)nc1-c1ccc(S(C)(=O)=O)cc1	46*	16
CC1CN(c2ncn(-c3ccc(Nc4ncc5ccc(-c6cnn(C)c6)c(Cl)c5n4)cc3)n2)CC(C)O1 (stereo not drawn)	53*	6
CN1CCN(C(=O)c2ccc(-c3cc(C(N)=O)ccn3)cc2)CC1	2	4
CNC(=O)CSc1nc2c(c(=O)n1C)SC(C)C2 (stereo not drawn)	1	·
Cn1nccc1Nc1cc(C(=O)Nc2ccc(N3CCOCC3)cc2)ccn1	9	20
O=S(=O)(NCc1ccccc1)c1ccc(-c2ncnc3[nH]ccc23)cc1	45*	1
c1cn(-c2ccc(Nc3nc(NC4CC4)c4[nH]cnc4n3)cc2)cn1	57*	-69
Cc1nc2ccc(Nc3nccc(-c4cncc(N5CCOCC5)c4)n3)cc2o1	-14	16
SMILES	ULK1 inh	ASK1 primary
CC(=O)Nc1ccc(Nc2cc(C)nc(N3CCN(c4ccccn4)CC3)n2)cc1	-11	7
O=S(c1cc(Cl)cc(Cl)c1O)c1cc(Cl)cc(Cl)c1O	6	·
Oc1ccc(CCNc2cc(Nc3ccc(N4CCOCC4)cc3)ncn2)cc1	-1	19
CS(=O)(=O)c1cccc(CNc2cc(Nc3ccc(N4CCCC4=O)cc3)ncc2C(F)(F)F)c1	24	14
O=C(NCCCN1CCCC1=O)c1ccc2nc(Nc3ccc(-n4ccnc4)cc3)sc2c1	8	3
c1cnc(Nc2nc(Nc3ccc(N4CCOCC4)cc3)c3ncn(C4CCCCC4)c3n2)nc1	2	-2
Cc1nn(C)c(C)c1-c1ncc(C(=O)NCc2ccccc2)s1	-3	-7
Cc1noc(C)c1-c1nc(NCCN2CCOCC2)c2ncn(-c3ccccc3)c2n1	5	1
CC[C@@H](O)C(=O)N1CCCN(S(=O)(=O)c2cccc3cnccc23)CC1	5	11
NC(=O)c1ccc(-c2cc(NCCN3CCOCC3)ncn2)cc1	-5	14
COC(CNc1nccc(Nc2ccncn2)n1)c1cccs1 (stereo not drawn)	4	-4
Cc1cc(Nc2ncc(Cl)c(Nc3ccccc3C(N)=O)n2)ccc1N1CCOCC1	70*	-92
CN(C)c1cccc(Nc2nc(NC3CCN(Cc4ccccc4)CC3)c3ncn(Cc4ccc(C(F)(F)F)cc4)c3n2)c1	44*	34
COc1ccc(C(=O)c2oc3ccc(NC(=O)c4ccccn4)cc3c2C)cc1	8	·
O=C(Cc1cn(-c2ccc(NCCCN3CCCC3=O)nn2)c2ccccc12)Nc1ccccc1	2	-3
Cc1noc(C)c1-c1cc(Nc2ccc(Oc3ccccc3)cc2)nc(N)n1	-26	-9
c1ccc(Oc2ccc(Nc3nc(N4CCOCC4)nc4c3ncn4-c3ccccc3)cc2)cc1	1	26
FC(F)(F)c1cccc(CNc2cc(Nc3cccnc3)ncn2)c1	-1	-15
c1cc(Nc2nccc(Nc3ccc(N4CCOCC4)cc3)n2)ncn1	79*	13
O=C1CCCN1CCn1cnc2c(NCCO)nc(-c3ccc(N4CCOCC4)nc3)nc21	6	-4
Cc1ncc2c(NCc3ccccc3)nc3ccccc3n12	-12	·
CC(CNc1nccc(Nc2ccncn2)n1)c1cccs1 (stereo not drawn)	44*	10
CC(C)n1cnc2c(Nc3ccccc3)nc(Cl)nc21	30	-3
COc1cc(Nc2nc(-c3cccc(C(C)=O)c3)nc3nc[nH]c23)cc(OC)c1OC	3	17
COc1ccc(CC(=O)Nc2cc(Nc3ccccc3C(N)=O)c(C(F)(F)F)cn2)cc1	76*	32
CS(=O)(=O)c1ccc(NCCc2ccccc2)cc1	68*	·
